The values that follow come from ChEMBL document CHEMBL3433997, “St. Jude Leishmania screening dataset” (2016).

The target of the test is Glucose transporter (Leishmania mexicana) (UniProt O61059). Briefly: ST_JUDE_LEISH: Cytotoxicity at 2uM final concentration against transgenic Leishmania Mexicana promastigotes LmGT2 that are glucose transport deficient and complemented with the L. Mexicana glucose transporter 2. Activity is measured by DNA content using SYBR green in vitro. Format: functional.
Regarding `Cn1cccc1C(=O)Nc1cccc(-c2nn3ccccc3c2-c2ccnc(Nc3ccc4c(c3)OCCO4)n2)c1`, the inhibition is -1.17%.

With `COc1ccc2ncc(C#N)c(CCN3CCC(NCc4ccc5c(c4)OCCO5)CC3)c2c1`, the inhibition is 83.2%. With `O=c1ccc(CNc2nc(NCCc3ccccc3)nc3ccc(Cl)cc23)c[nH]1` the figure was 0.86%; with `O=C(N[C@@H](Cc1ccccc1)C(=O)NC1CCCc2ccccc21)c1ccc(O)c(-c2cccc(C(F)(F)F)c2)c1` (stereo not given in full), -1.61%. Under `Fc1ccc2[nH]c(-c3cccc(-c4ccc(CN5CCN(CCN6CCOCC6)CC5)cc4)c3)nc2c1` stands 1.79%; under `CCOC(=O)c1cc(C(=O)NCCCCN2CCC(c3cn(C)c4ccccc34)CC2)ccc1-c1ccc(C(F)(F)F)cc1`, 1.11%; under `CN/C(=C\[N+](=O)[O-])NCCSCc1cc(C)c(CN(C)C)s1`, 5.98%. With `COc1ccc(Oc2ccc(-c3c(O)cc(C)nc3C)cc2)cc1`, the inhibition is 1.27%. Turning to `COc1ccc2[nH]ccc(=NN=Cc3ccc(Cl)cc3)c2c1`, the inhibition turned out to be 0.32%.

In the case of `CCOc1cc(C)ccc1N1CCN(CCN2CCC(NC(=O)c3ccc(-c4ccc(C#N)cc4)cc3)CC2)CC1`, the inhibition came to 2.27%. With `Cc1ccc(-c2ccn(Cc3cccc(OCc4ccccc4)c3)n2)cn1.Cc1ccc(-c2ccnn2Cc2cccc(OCc3ccccc3)c2)cn1` the figure was -0.57%; with `COc1ccc2ncc(F)c(CCN3CCC(NCc4cc(F)c5c(c4)OCCO5)CC3)c2n1`, 17.9%; with `CC(=O)NCCCCC1NC2(C(=O)N(Cc3ccc(C(C)(C)C)cc3)c3ccccc32)C2C(=O)N(C3CCCCC3)C(=O)C12` (stereo not given), -0.43%. With `CNC(=O)NC1=NC(C)(C)N(OCc2ccc(Cl)c(Cl)c2)C(NC(=O)NC)=N1` the figure was 0.39%. Under `NCc1ccc(CNCc2ccc(-c3ccc(-c4nc5cc(C(F)(F)F)ccc5[nH]4)s3)cc2)cc1` stands 0.6%; under `COc1ccc(NC(=O)/C=C/c2ccccc2Cl)cc1OCCN1CCC(O)(c2ccc(Cl)c(C(F)(F)F)c2)CC1`, 7.73%. As to `CC(C)CCOc1ccc(NC(=O)c2cccs2)cc1`, the inhibition came to 5.27%.

In the case of `CCCC(=O)Nc1ccc(OCCN(Cc2ccccc2OC(F)(F)F)c2ccc(C(F)(F)F)c(C#N)c2)cc1`, the inhibition turned out to be 2.31%. Under `CC(=O)Nc1ccc(CN2CCN(C(c3ccc(F)cc3)c3ccc(F)cc3)CC2)cc1` stands 2.11%. Under `COc1ccccc1NC(=O)Nc1ccc(-c2ccc(-c3nc4cccc(C)c4[nH]3)s2)cc1` stands 1.64%; under `O=C(Nc1ccccc1)N(Cc1cccc(-c2cccc(CNCCc3ccccc3)c2)c1)C1CCN(Cc2ccccc2)CC1`, 4.94%; under `c1ccc(Oc2ccc(Nc3ccnc4cc(-c5csc(CN6CCCCC6)n5)ccc34)cc2)nc1`, 0.89%. Under `Cc1ccccc1C1CCN(c2ccc(NC(=O)c3ccc(Cl)nc3)cc2)CC1` stands 3.84%; under `CCCC(=O)NC(c1ccc(C)cc1)c1ccc2cccnc2c1O` (stereo not given), -1.36%. As for `O=C(Cn1c(SCc2cccc(F)c2F)cc(=O)c2ccccc21)N(CCc1c[nH]cn1)Cc1ccc(-c2ccc(C(F)(F)F)cc2)cc1`, the inhibition turned out to be 2.52%. Under `CCc1c[nH]c2c(N(c3ccccc3)S(C)(=O)=O)cc(C(=O)N[C@@H](Cc3ccccc3)[C@H](O)CNC(C)(C)CCCC(C)C)cc12` stands 0.18%.

In the case of `NC1=NC(c2ccccc2)(c2ccccc2)C(=O)N1Cc1ccc(-c2ccncc2)cc1`, the inhibition is 6.42%. Under `NC(=O)c1cccc(C(=O)Nc2ccc(-c3cccc(-c4nc5cc(F)ccc5[nH]4)c3)cc2)c1` stands 0.23%; under `O=C(NCCCN1CCCC1=O)c1cnc(N2CCC(Oc3ccccc3)CC2)c(Cl)c1`, 0.19%; under `CN(C)C(=O)c1ccc(CN(Cc2cccc(OC(C)(C)C)c2)Cc2ccc3c(c2)OCCO3)cc1`, 1%.

`COc1cccc(-c2cnc(N)c(-c3nc4ccc(C(F)(F)F)cc4[nH]3)c2)c1`: the inhibition worked out at 1.42%.

Take `COc1cccc(NC(=O)NCCNc2ccnc(Nc3ccc(F)cc3)n2)c1`: the inhibition amounted to 0.9%. Take `CCCOc1cccc(C(=O)N[C@@H](Cc2ccccc2)[C@H](O)CNCc2ccccc2OC)c1`: the inhibition was 4.75%. For `OCCN1CCN(C(=S)NC2CCCCC2)CC1`, the inhibition was -1.81%. For the compound `O=C(Nc1cccc(F)c1)N1CCC(NS(=O)(=O)c2ccc(Br)cc2)CC1`, the inhibition worked out at 2.63%. Under `C[C@@H](Oc1cc(-n2cnc3ccc(NC(=O)CCN4CCCCC4)cc32)sc1C(N)=O)c1ccccc1Cl` stands -0.04%. With `Cc1cccc(OC(C)C(=O)Nc2cc(C(F)(F)F)ccc2N2CCOCC2)c1` (stereo not given) the figure was 6.44%. With `CCc1sc(N2CCN(C)CC2)nc1C(=O)Nc1ccc(F)cc1C(F)(F)F`, the inhibition is -0.43%. Under `Oc1ccc2nc(Nc3ccccc3)nc(NCCc3ccccc3)c2c1` stands 5.72%; under `Oc1c(CN2CCC(Cc3ccccc3)CC2)cc(Cl)c2cccnc12`, 9.31%.
